This is an account of results in PubChem BioAssay (NCATS).

Values without a mark were called inactive. Records with an inconclusive call do not appear. The source made the active and inactive calls. Unless noted, the call rests on the fitted dose curve; in most records, active means well fitted curve in the direction sought with a large enough effect; inconclusive means small, poorly fitted or top-dose-only effect, or another doubt; inactive means no such curve, though single readings can be large; an effect the other way counts as inactive or inconclusive.

Assay [1] addresses Cytochrome P450 1A2 (Homo sapiens) (UniProt P05177). Put plainly: p450-cyp1a2 (AID 410; calls by dose curve; further: potency means the concentration at half of the fitted maximal effect). Put shortly:
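O-Demethylation of luciferin 6' methyl ether by human CYP1A2 is monitored as luciferase luminescence. Substrate sits at Km (100uM); enzyme is 20nM. Values are scaled to 57 uM furafylline as maximal inhibition.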

Assay [2] deals with Glucocorticoid receptor (Homo sapiens) (UniProt P04150). Nature of the assay: GR-GFP Redistribution (AID 450;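 active means compounds whose dose series gives a full or clear partial fitted curve of increased nuclear translocation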; further: potency means the concentration at half of the fitted maximal effect). The note with it: U2OS GR-GFP nuclear translocation, laser cytometry, 2 h.
Assay [3] shares this target. Nature of the assay: GR-EFC Redistribution (AID 451; calls by dose curve; further: potency means the concentration at half of the fitted maximal effect). The following applies: CHO-K1 GR-EFC translocation, beta-gal luminescence, 2 h. Put shortly:
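CHO-K1 cells stably expressing nuclear-localized β-gal enzyme acceptor and GR fused C-terminally to the enzyme donor fragment; ligand-driven nuclear translocation restores β-gal by complementation. Compounds titrated up to 46 uM final, 2 h at 37 °C; luminescence read.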

Assay [4] addresses Mitogen-activated protein kinase 10 (Mus musculus) (UniProt Q61831). Nature of the assay: JNK3 AlphaScreen Assay (AID 530; active means well fitted curve in either direction with a large enough effect, not every such curve was filed as active;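 further: kinase came from lysate of stimulated human HepG2 cells; signal reports phosphorylation of biotinylated GST-cJun 1-79 at Ser73 with 10 µM ATP; on the % scale 0 is the no-effect control and ±100 the full control effect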). Put shortly: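 Phosphorylation of biotinylated GST-cJun(1-79) at Ser73 is measured by AlphaScreen proximity luminescence. Enzyme is JNK3 in HepG2 lysates activated with interleukin-1beta and tumor necrosis factor alpha; ATP is 10 uM final.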
In general terms: Alpha assays give light when donor and acceptor beads are brought close together.

Assay [5] deals with 3',5'-cyclic-AMP phosphodiesterase 4B (Homo sapiens) (UniProt Q07343). Put plainly: qHTS Assay for Inhibitors of PDE-IV (AID 607; active means well fitted activation curve with a large enough effect in the main read-out, with a control signal flat, not every such curve was filed as active; further: % of control where 0% means no effect). The method in brief: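 Cell-based read-out of cAMP via a modified cyclic nucleotide-gated channel and membrane potential dye (535/590 nm) in HEK293 cells expressing PDE4 endogenously. Compounds tested up to 22.9 uM final; 100 uM RO 20-1724 reference.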
In general terms: In qHTS, concentration-response curves come from the screen itself.

Assay [6] concerns the target Cytochrome P450 2C9 (Homo sapiens) (UniProt P11712). Nature of the assay: qHTS Assay for Inhibitors and Substrates of Cytochrome P450 2C9 (AID 883). Further: on the % scale 0 is the no-effect control and ±100 the full control effect; nearly all actives have a fitted effect of over 60% in size. The method in brief: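 Human CYP2C9 (10nM) hydroxylated Luciferin-H (100uM, at its KM) to luciferin in 25mM KPO4. Compound was preincubated 10 min at 37C, then NADPH regeneration started a 60 min reaction at 37C. Luminescence was read after detection reagent, normalized to 57uM sulphaphenazole.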

The target of assay [7] is Cytochrome P450 2D6 (Homo sapiens) (UniProt P10635). Put plainly: qHTS Assay for Inhibitors and Substrates of Cytochrome P450 2D6 (AID 891). Further: potency means the concentration at half of the fitted maximal effect; nearly all actives have a fitted effect of over 60% in size. Put shortly: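 Luminescent read-out of luciferin formed by 5 nM human CYP2D6 demethylating 30 uM Luciferin-ME EGE (Km level) over 60 min at room temperature after NADPH regeneration addition. Data normalized to full inhibition by 1.43 uM quinidine.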

In assay [8] the target is Cytochrome P450 2C19 (Homo sapiens) (UniProt P33261). Nature of the assay: qHTS Assay for Inhibitors and Substrates of Cytochrome P450 2C19 (AID 899). Further: on the % scale 0 is the no-effect control and ±100 the full control effect; nearly all actives have a fitted effect of over 60% in size. Put shortly:
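Human CYP2C19 (5nM) with Luciferin-H EGE at 10uM (its KM) in 50mM KPO4 was preincubated with compound for 10 min at 37C. NADPH regeneration started a 60 min 37C reaction. Luciferin was read by luminescence, normalized to 57uM ketoconazole.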

The nature of assay [9]: AP1 Signaling Pathway (AID 357; active means well fitted curve in either direction with a large enough effect, not every such curve was filed as active; further: on the % scale 0 is the no-effect control and ±100 the full control effect). The following applies: ME-180 (cervical carcinoma) AP-1-bla reporter, EGF-induced, beta-lactamase ratio, 5 h; at 17.2 µM (top of the series) unless noted. The method in brief:
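ME-180 cells with beta-lactamase reporter under AP-1 response element, stimulated with EC50 EGF; compounds tested in titration series, 5 h at 37 °C. CCF4 substrate added 2.5 h at room temperature; 460/530 nm emission ratio gave %activity and AC50.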

The nature of assay [10]: Stat Signaling Pathway (AID 446; active means well fitted curve in either direction with a large enough effect, not every such curve was filed as active;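 further: ME-180 cervical cancer cells given 40 pM IL-6 alongside compound; SIE-controlled beta-lactamase reporter measured as 460/530 nm FRET emission ratio; on the % scale 0 is the no-effect control and ±100 the full control effect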). The method in brief:
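FRET read-out (405 nm excitation, 460/530 nm emission) of a beta-lactamase reporter under a STAT-inducible element in ME-180 cervical carcinoma cells. Cells with compound receive 40 pM IL-6 for 5 h. Values are normalised to AC90 stimulation and AC90 JAK-inhibitor controls.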

Assay [11] deals with Tumor susceptibility gene 101 protein (Homo sapiens) (UniProt Q99816). Put plainly: qHTS Assay for Iinhibitors of HIV-1 Budding by Blocking the Interaction of PTAP/TSG101: Hit Validation (AID 651600). Further: on the % scale 0 is the no-effect control and ±100 the full control effect; nearly all actives have a fitted effect of over 70% in size. The method in brief: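 Fluorescence polarization binding assay: Tsg101 binding domain (10 uM final) pre-dispensed with compounds, then FITC-labeled PTAP-motif peptide (50 nM final) added; 20 min at r.t. in HEPES pH 7.5 buffer with NaCl, Tween 20, EDTA, TCEP.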

The nature of assay [12]: NFAT Signaling Pathway (AID 444; active means well fitted curve in either direction with a large enough effect, not every such curve was filed as active;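 further: carbachol stimulus at about its EC50 of 1 µM final; on the % scale 0 is the no-effect control and ±100 the full control effect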). The note with it: Jurkat NFAT-bla M1, carbachol, beta-lactamase ratio, 5 h; at 17.2 µM (top of the series) unless noted. Put shortly:
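Jurkat cells carrying an NFAT-driven β-lactamase reporter and co-transfected muscarinic M1 receptor were treated with compound plus carbachol (1 uM final, an EC50 level) for 5 h at 37 °C. CCF4 loading followed for 1 h at RT; 460/530 nm ratio gave %activity.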

In assay [13] the target is Guanine nucleotide-binding protein G(i) subunit alpha-1 (Homo sapiens) (UniProt P63096). Nature of the assay: qHTS Assay for Inhibitors of RGS12 GoLoco Motif Activity (Green Fluorophore) (AID 879).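 Further: 0% = labeled peptide with Gαi1 and full inhibition = labeled peptide alone without protein; negative values mean loss of peptide binding seen as reduced polarization.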 Put shortly: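 A drop in FITC polarization marked displacement of the FITC-tagged RGS12 GoLoco peptide (10 nM) from Gαi1 (50 nM). Compounds were incubated 10 min at room temperature in Tris pH 7.5 buffer containing 150 mM NaCl, 0.1 mM GDP and 0.05% NP40; unlabeled peptide titration served as control.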

Assay [14] deals with Cytochrome P450 3A4 (Homo sapiens) (UniProt P08684). Put plainly: qHTS Assay for Activators of Cytochrome P450 3A4 (AID 885). Further: nearly all actives have a fitted effect of over 65% in size. Put shortly: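 Luminescent readout of luciferin formed from 25 uM Luciferin-PPXE (KM level) by 20 nM CYP3A4 in 200 mM KPO4, with 60 min NADPH-driven reaction at room temperature after 10 min compound exposure. Ketoconazole (57 uM) defined 100% inhibition.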

Assay [15] can be described thus: qHTS Assay for Identification of Small Molecule Antagonists for Thrombopoietin (TPO) Signaling Pathway (AID 918). Further: potency means the concentration at half of the fitted maximal effect; nearly all actives have a fitted effect of over 60% in size. The note with it: TPO-dependent cell signaling reporter, antagonist mode. Put shortly:
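Inhibitors of TPO signaling are sought by stimulating IL-3-starved murine Ba/F3 cells (human TPO receptor, Glycoprotein IIb-driven luciferase) with TPO at its EC50 of 26 pM alongside compound. After 24 hrs at 37 C, reporter luminescence is measured.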

Assay [16] has as its target Muscarinic acetylcholine receptor M1 (Rattus norvegicus) (UniProt P08482). Nature of the assay: qHTS Assay for Antagonists of Acetylcholine Muscarinic M1 Receptor: Measurement of IP-One Response (AID 944). Further: nearly all actives have a fitted effect of over 75% in size. The method in brief: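 Antagonist mode with rat M1 receptor transfected into CHO cells. Compound is added first for 10 min, carbachol at its EC80 follows for 30 min, and lysis reagents then allow TR-FRET detection of accumulated IP1.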

For assay [17], the target named is Pyruvate kinase (Leishmania mexicana) (UniProt Q27686). Nature of the assay: qHTS Validation Assay for Inhibitors of Leishmania Mexicana Pyruvate Kinase (AID 945).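 Further: 0% = DMSO only neutral control wells.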 Put shortly:
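Eight-point qHTS titrations in triplicate, data normalized to DMSO neutral control. Reaction: 0.2 nM LmPYK E451W mutant, 0.5 mM PEP, 0.1 mM ADP, 7 mM MgCl2, pH 7.2, one hour at room temperature; luminescent ATP detection.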

The target in assay [18] is Pyruvate kinase PKM (Homo sapiens) (UniProt P14618). Put plainly: qHTS Assay for Activators of Human Muscle Pyruvate Kinase (AID 954; active means well fitted curve in the direction sought with a large enough effect, not every such curve was filed as active;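 further: 0% = uninhibited enzyme and -100% = no enzyme or full thiadiazolimine inhibition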). The method in brief: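 ATP production by PKM2 detected via luciferase luminescence after 1 h room-temperature reaction (0.1 nM enzyme, PEP at Km 0.5 mM, ADP 0.1 mM, pH 7.2 imidazole buffer). Inhibition scaled to no-enzyme control; activation referenced to 0.3 nM enzyme wells.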

In assay [19] the target is Alpha-galactosidase (Coffea arabica) (UniProt Q42656). Nature of the assay: Counterscreen for Glucocerebrosidase Inhibitors: qHTS Assay for Coffee Bean alpha-Galactosidase at pH 4.5 (AID 957).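 Further: plate controls were enzyme alone for no effect and no enzyme for full effect.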 Put shortly:
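Enzyme is added first (2 nM final), then compounds titrated from 0.7 nM to 77 uM, then 80 uM 4-methylumbelliferyl alpha-D-galactopyranoside; after 20 min at room temperature a pH 10 NaOH/glycine stop precedes fluorescence reading at 365/440 nm.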
A general note: The purpose of a counterscreen is to sort out artefacts and off-target activity.

The target in assay [20] is Alpha-galactosidase A (Homo sapiens) (UniProt P06280). Put plainly: Counterscreen for Glucocerebrosidase Inhibitors: qHTS Assay for Human alpha-Galactosidase at pH 4.5 (AID 992). Further: 0% is about no effect. Put shortly: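 Fluorogenic 1536-well qHTS at pH 4.5 (citrate, Tween-20): 2 nM enzyme, 80 uM 4-MU-alpha-galactoside, 20 min room temperature, NaOH/glycine stop. Titration 0.7 nM to 77 uM, data normalized to no-enzyme and full-activity controls, Hill-fitted AC50.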

For assay [21], the target named is alpha-glucosidase (Oryza sativa, rice) (UniProt Q653V4). Nature of the assay: Counterscreen for Glucocerebrosidase Inhibitors: qHTS Assay for Rice alpha-Glucosidase at pH 5.0 (AID 997).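 Further: 0% = full activity with enzyme and -100% = basal without enzyme.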 The method in brief:
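Endpoint fluorogenic assay at pH 5.0: compounds (0.7 nM to 77 uM) titrated against 4 nM rice enzyme and 400 uM 4-MU-alpha-glucoside for 20 min at room temperature; NaOH/glycine stop, read ex 365/em 440 nm, Hill-fitted AC50.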

The target in assay [22] is Alpha-galactosidase (Coffea arabica) (UniProt Q42656). Put plainly: Counterscreen for Glucocerebrosidase Inhibitors: qHTS Assay for Coffee Bean alpha-Galactosidase at pH 5.9 (AID 998).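 Further: plate controls were uninhibited enzyme for no effect and no-enzyme basal signal for full effect.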 The method in brief:
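In 50 mM citric acid pH 5.9 with 0.005% Tween-20, coffee bean enzyme hydrolyses 80 uM 4-MU alpha-D-galactopyranoside over 20 min at RT. Activity is normalized to controls; AC50 comes from Hill-modelled concentration-response data.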

Glucocorticoid receptor (Homo sapiens), sequence (P04150 whole entry, looked up): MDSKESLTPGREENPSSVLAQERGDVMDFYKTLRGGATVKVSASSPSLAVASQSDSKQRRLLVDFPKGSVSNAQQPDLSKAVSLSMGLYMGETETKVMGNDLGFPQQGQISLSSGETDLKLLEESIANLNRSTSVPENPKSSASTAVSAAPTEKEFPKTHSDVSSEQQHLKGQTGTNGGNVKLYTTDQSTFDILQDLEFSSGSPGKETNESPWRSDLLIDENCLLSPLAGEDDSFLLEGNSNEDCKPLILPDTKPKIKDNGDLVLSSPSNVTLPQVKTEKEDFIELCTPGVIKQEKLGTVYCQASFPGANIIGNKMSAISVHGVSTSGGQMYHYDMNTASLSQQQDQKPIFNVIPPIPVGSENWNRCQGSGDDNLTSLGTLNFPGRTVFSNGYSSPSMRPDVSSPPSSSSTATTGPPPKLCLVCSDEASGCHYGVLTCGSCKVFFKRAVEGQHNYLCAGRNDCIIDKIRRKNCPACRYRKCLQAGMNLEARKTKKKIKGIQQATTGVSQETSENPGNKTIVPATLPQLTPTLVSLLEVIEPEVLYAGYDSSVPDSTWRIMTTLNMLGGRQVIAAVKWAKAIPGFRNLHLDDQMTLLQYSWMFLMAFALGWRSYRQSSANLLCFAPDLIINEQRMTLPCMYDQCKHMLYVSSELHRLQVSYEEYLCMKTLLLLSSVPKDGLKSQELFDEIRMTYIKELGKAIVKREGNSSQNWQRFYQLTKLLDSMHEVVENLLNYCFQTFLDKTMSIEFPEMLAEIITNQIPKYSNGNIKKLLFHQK
Cytochrome P450 1A2 (Homo sapiens), sequence (P05177 whole entry, looked up): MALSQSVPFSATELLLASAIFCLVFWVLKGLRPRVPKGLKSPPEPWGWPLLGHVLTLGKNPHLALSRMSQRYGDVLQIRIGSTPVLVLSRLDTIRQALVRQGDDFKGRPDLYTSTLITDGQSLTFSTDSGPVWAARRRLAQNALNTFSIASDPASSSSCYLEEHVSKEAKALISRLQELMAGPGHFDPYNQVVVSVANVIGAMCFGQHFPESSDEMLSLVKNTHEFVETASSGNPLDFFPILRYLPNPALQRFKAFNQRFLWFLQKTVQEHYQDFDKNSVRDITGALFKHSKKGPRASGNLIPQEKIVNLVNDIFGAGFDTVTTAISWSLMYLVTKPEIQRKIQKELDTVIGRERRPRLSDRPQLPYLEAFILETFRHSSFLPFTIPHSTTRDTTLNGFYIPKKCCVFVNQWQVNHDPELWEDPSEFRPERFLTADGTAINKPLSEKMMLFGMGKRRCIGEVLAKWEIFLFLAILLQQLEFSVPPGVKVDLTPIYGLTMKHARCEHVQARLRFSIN
Alpha-galactosidase (Coffea arabica), sequence (Q42656 whole entry, looked up): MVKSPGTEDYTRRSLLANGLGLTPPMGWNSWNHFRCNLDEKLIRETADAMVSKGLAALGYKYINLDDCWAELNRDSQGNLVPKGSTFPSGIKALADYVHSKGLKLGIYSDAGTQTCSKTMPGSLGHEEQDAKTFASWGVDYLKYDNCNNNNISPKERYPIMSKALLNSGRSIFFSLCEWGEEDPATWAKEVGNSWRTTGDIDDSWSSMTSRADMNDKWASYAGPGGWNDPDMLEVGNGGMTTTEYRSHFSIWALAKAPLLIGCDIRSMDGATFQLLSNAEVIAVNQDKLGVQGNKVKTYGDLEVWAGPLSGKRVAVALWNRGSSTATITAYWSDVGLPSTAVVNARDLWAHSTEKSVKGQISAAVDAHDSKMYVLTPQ
Cytochrome P450 2D6 (Homo sapiens), sequence (P10635 whole entry, looked up): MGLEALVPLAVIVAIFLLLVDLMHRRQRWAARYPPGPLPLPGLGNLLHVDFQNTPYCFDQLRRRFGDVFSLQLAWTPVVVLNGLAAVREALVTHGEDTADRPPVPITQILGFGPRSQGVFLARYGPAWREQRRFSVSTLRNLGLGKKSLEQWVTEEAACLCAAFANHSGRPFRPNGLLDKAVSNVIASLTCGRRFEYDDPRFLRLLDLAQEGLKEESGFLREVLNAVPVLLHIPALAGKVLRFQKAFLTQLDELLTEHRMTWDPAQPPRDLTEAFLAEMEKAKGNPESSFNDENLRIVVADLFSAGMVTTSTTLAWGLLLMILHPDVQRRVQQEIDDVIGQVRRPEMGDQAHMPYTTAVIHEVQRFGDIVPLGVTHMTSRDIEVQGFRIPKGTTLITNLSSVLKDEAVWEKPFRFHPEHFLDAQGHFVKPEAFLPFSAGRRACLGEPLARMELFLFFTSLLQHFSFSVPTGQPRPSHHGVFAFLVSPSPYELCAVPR
Pyruvate kinase (Leishmania mexicana), sequence (Q27686 2-499 E452W): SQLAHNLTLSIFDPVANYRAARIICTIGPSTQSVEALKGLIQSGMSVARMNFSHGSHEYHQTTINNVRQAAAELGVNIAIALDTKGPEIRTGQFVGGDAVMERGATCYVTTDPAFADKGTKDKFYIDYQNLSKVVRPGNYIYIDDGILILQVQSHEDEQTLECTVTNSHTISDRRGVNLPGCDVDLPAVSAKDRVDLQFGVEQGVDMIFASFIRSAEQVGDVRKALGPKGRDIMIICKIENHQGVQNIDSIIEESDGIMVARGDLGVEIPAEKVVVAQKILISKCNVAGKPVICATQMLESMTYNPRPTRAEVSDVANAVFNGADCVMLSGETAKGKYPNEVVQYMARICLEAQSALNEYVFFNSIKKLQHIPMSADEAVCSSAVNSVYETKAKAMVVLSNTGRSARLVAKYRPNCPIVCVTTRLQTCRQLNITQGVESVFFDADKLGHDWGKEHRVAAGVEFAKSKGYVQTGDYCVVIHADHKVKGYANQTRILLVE
Cytochrome P450 3A4 (Homo sapiens), sequence (P08684 whole entry, looked up): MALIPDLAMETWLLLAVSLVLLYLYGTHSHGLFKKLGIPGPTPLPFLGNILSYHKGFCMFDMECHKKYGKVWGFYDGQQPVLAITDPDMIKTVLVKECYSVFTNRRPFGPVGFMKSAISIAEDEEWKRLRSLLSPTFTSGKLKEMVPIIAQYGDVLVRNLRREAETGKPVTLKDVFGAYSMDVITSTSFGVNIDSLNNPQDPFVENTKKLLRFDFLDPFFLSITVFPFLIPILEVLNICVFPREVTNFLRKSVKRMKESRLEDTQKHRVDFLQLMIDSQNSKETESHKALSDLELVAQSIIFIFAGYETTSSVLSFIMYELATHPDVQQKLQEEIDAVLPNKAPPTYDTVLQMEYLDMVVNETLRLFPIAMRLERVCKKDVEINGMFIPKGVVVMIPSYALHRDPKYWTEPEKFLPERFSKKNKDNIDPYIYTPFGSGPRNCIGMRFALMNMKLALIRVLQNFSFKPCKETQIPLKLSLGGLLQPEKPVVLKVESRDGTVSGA
Pyruvate kinase PKM (Homo sapiens), sequence (P14618 whole entry, looked up): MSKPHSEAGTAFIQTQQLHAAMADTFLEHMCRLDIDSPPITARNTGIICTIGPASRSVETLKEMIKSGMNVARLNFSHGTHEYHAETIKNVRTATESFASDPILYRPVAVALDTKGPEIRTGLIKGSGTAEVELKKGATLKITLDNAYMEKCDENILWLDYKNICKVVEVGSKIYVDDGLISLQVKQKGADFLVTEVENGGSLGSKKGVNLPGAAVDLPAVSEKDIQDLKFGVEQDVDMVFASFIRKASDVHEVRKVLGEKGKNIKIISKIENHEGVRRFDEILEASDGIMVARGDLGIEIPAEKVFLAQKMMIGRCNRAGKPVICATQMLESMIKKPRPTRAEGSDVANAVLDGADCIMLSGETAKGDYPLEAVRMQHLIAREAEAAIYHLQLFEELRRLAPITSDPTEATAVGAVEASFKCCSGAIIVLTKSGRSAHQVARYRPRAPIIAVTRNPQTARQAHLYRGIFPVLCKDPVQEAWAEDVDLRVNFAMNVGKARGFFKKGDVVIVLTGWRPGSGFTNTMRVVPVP
3',5'-cyclic-AMP phosphodiesterase 4B (Homo sapiens), sequence (Q07343 whole entry, looked up): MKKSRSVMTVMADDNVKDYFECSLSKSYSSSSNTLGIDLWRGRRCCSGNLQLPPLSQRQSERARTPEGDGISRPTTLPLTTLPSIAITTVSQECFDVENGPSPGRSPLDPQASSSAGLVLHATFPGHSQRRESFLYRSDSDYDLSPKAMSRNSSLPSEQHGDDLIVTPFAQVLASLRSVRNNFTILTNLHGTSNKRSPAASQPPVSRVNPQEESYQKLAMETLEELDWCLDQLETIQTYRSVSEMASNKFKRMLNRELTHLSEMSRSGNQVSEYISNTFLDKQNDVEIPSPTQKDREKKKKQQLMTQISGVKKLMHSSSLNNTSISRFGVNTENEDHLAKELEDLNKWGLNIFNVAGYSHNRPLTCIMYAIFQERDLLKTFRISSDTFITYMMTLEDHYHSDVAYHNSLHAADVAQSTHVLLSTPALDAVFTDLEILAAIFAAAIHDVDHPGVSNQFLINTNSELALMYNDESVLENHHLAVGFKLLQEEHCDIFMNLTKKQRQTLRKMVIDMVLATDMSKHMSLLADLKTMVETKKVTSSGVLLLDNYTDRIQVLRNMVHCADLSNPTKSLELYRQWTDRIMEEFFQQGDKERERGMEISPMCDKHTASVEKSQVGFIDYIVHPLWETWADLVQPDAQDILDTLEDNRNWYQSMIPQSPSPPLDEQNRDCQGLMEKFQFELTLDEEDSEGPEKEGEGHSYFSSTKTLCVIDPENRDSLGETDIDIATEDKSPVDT
Alpha-galactosidase A (Homo sapiens), sequence (P06280 whole entry, looked up): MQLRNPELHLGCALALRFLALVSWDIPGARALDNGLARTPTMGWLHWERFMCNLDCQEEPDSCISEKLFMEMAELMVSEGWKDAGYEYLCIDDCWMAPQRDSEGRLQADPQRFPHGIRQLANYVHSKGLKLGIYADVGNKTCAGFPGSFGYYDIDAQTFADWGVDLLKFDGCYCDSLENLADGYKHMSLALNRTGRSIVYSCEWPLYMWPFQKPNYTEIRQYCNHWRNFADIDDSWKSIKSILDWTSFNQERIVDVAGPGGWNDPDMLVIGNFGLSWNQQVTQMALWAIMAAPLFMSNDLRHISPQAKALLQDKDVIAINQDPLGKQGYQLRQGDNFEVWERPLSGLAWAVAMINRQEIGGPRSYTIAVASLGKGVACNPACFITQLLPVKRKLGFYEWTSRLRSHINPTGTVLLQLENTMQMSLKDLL

For the molecule `C=C[C@@H]1CN2CC[C@@H]1C[C@H]2[C@H](O)c1ccnc2ccccc12`, the Potency entry in assay [1], in [6] and in [8] was “inactive” each time. The Potency is more than 46 µM in assay [2], more than 46 µM in assay [3] and 3.98 µM (active) in assay [7]. The result in [4] and in assay [5] was inactive.

As for `CCCCOCCCn1c(N)c(C(=O)OCCOC)c2nc3ccccc3nc21`, the activity change, negative = inhibition in [9] was -2.11%. In addition, the call in assay [10] was inactive. In assay [2], the Potency was more than 20.6 µM.

With `CN1CC=C2C(C#N)=C(N)C(C#N)(C#N)C(c3ccncc3)C2C1` (stereo unspecified), the activity change, negative = inhibition in assay [9] was 21.4%. The call in [10] was inactive. In assay [2], the Potency was more than 20.6 µM. The Potency result in assay [11] was “inactive”.

For `Ic1ccccc1CN[C@@H]1C2CCN(CC2)[C@H]1C(c1ccccc1)c1ccccc1`, the Potency in assay [1] is 12.6 µM (active); in assay [2], more than 46 µM; in assay [3] it was more than 46 µM; in assay [7], 0.0631 µM (active); in assay [15], 12.6 µM (active). Further, in [12], the activity change, negative = inhibition was -6.46% [at 38 µM]. Also, the molecule was called inactive in assay [4], in assay [18], in assay [19], in [20], in [21] and in [22]. In addition, the Potency result in [13], in [14], in assay [16] and in [17] was “inactive” in each case.
